# Test results from the supplement of paper PMC6555819.
# Columns and labels:
# Assay in all cases: PBM binding z-score (relative to random genomic background probes); higher = stronger binding; sequences stand for … in GC…GCGATTGACAGCGTAGAATGAAGG
# [1] = test system: FXR:RXRa (NR concentration 270 nM, RXRa partner concentration 90 nM)
# Outline: (§1)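 Probes were double-stranded and carried 34-nt variable regions with direct-repeat seeds, single-nucleotide variants, half-site ablations and random human genomic background sequences, printed on custom Agilent 4×180K protein-binding microarrays. Arrays were incubated 1 h with ligand-free nuclear receptor dimers in PBS pH 7.4, 2% milk, 0.02% Triton X-100, 1 mM DTT, 0.2 mg/mL BSA and 0.4 mg/ml salmon testes DNA. Antibodies against each partner (one per run) detected binding, and scanned fluorescence was regression-normalized. Binding z-scores use the random background probes as reference.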
# [2] = test system: LXRa:RXRa (NR concentration 270 nM, RXRa partner concentration 90 nM)
# Outline: as §1
# [3] = test system: LXRa homodimer (NR concentration 270 nM)
# Outline: as §1
# [4] = test system: LXRb:RXRa (NR concentration 270 nM, RXRa partner concentration 90 nM)
# Outline: as §1
# [5] = test system: LXRb homodimer (NR concentration 270 nM)
# Outline: as §1
# [6] = test system: PPARa:RXRa (NR concentration 270 nM, RXRa partner concentration 90 nM)
# Outline: as §1
# [7] = test system: PPARg:RXRa (NR concentration 180 nM, RXRa partner concentration 90 nM)
# Outline: as §1
# [8] = test system: PPARg:RXRa 270nM:90nM, anti-RXR (NR concentration 270 nM, RXRa partner concentration 90 nM)
# Outline: as §1
# [9] = test system: PPARg:RXRa 30nM:10nM, anti-RXR (NR concentration 30 nM, RXRa partner concentration 10 nM)
# Outline: as §1
# [10] = test system: PPARg:RXRa 90nM:30nM, anti-RXR (NR concentration 90 nM, RXRa partner concentration 30 nM)
# Outline: as §1
# [11] = test system: PPARg:RXRa DBDmut IVT, anti-RXR (DBD mutation: RXRa K156A/R161A, NR concentration 270 nM, RXRa partner concentration 90 nM)
# Outline: as §1
# [12] = test system: PPARg:RXRa IVT, anti-PPARg (NR concentration 270 nM, RXRa partner concentration 90 nM)
# Outline: as §1
# [13] = test system: PPARg DBDmut:RXRa IVT, anti-PPARg (DBD mutation: PPARg1 K132A/R137A, NR concentration 270 nM, RXRa partner concentration 90 nM)
# Outline: as §1
# [14] = test system: PPARg DBDmut IVT, anti-PPARg (DBD mutation: PPARg1 K132A/R137A, NR concentration 270 nM)
# Outline: as §1
# [15] = test system: PPARg homodimer (NR concentration 180 nM)
# Outline: as §1
# [16] = test system: PXR:RXRa (NR concentration 270 nM, RXRa partner concentration 90 nM)
# Outline: as §1
# [17] = test system: PXR homodimer (NR concentration 270 nM)
# Outline: as §1
# [18] = test system: RARa:RXR (NR concentration 270 nM, RXRa partner concentration 90 nM)
# Outline: as §1
# [19] = test system: RARa homodimer (NR concentration 270 nM)
# Outline: as §1
# [20] = test system: RARb:RXRa (NR concentration 270 nM, RXRa partner concentration 90 nM)
# Outline: as §1
Sequence,PBM binding z-score [1],PBM binding z-score [2],PBM binding z-score [3],PBM binding z-score [4],PBM binding z-score [5],PBM binding z-score [6],PBM binding z-score [7],PBM binding z-score [8],PBM binding z-score [9],PBM binding z-score [10],PBM binding z-score [11],PBM binding z-score [12],PBM binding z-score [13],PBM binding z-score [14],PBM binding z-score [15],PBM binding z-score [16],PBM binding z-score [17],PBM binding z-score [18],PBM binding z-score [19],PBM binding z-score [20]
CCTAGCAGGCCAGAGTCACTCAAGCATTTCGCTT,-0.525,-0.329,-0.444,-0.519,-1.47,-0.299,-0.117,-0.25,-0.904,-0.753,0.697,-0.158,-1.34,-1.29,0.134,-0.712,-0.709,-0.507,-0.47,-0.0457
ATTAGCAGGCCAAGTTTGGGTCACTCAAACAAAG,0.082,0.215,-0.128,0.803,-0.539,1.62,0.124,0.309,-0.279,0.138,0.708,1.31,-0.0201,-0.208,0.531,0.924,0.144,1.97,-0.273,1.83
AGAACGTGGGCACGCTGAGTTGATAGCAGAGTAG,-0.602,-0.538,-0.448,-0.8,-1.22,-0.462,0.523,-0.265,-0.225,-0.405,-0.231,-0.143,0.109,-0.419,-0.518,-0.542,-0.719,-0.528,-0.906,-0.0707
GCTATTAGTTGAAAGGGCAACTGAATGATTCTCG,0.614,0.896,0.18,1.1,0.073,2.51,2.65,4.03,2.6,4.54,0.54,1.04,0.18,0.595,1.34,0.933,0.252,1.68,0.584,2.1
TCATATAGGTAATACAGGCGAAAGTCGGCATCTA,0.743,0.759,0.19,0.501,-0.147,1.06,0.851,2.29,4.01,3.08,3.6,2.22,1.28,0.916,0.655,0.46,0.00877,0.48,0.962,0.247
TAATATAGGTAAACAGGTGAAAGTCCGTAAGTTA,0.323,0.622,0.406,0.745,0.296,3.34,5.42,4.89,2.54,4.16,6.47,6.56,2.22,1.8,2.01,0.69,0.586,1.12,1.5,0.768
CGTCCAAGGACAAAGGTCAGTGAAGAGATGACGG,3.18,3.25,1,2.85,-0.0848,4.56,5.79,5.86,3.8,5.51,0.675,2.78,-0.53,-0.214,2.27,3.18,0.71,3.79,1.02,4.56
TCATATAGGTAATACAGGTGAGAGTCGGCATCTA,0.19,0.512,0.274,0.54,0.184,1.63,1.39,2.16,3.62,2.77,3.93,3.29,1.38,1.56,0.749,0.46,0.623,0.533,1.42,0.457
CTCGAAAGGACGGTTGAGGTGAGTATACGGATAA,0.507,-0.351,-0.439,-0.303,-0.832,0.0414,0.232,-0.0748,0.0534,-0.244,-0.361,-0.0316,0.142,0.0698,-0.218,0.0192,0.134,0.512,-0.448,0.634
ACTAGCAGGCCAAGGGTCATTCAAGATTAGTCCG,3.35,3.46,1.07,3.3,-0.0105,4.72,7.69,7.28,5.9,7.5,0.965,3.72,0.143,-0.155,1.76,3.83,0.144,4.26,0.503,3.41
CCTAGCAGGCTAATCTGGGTCACTCAAGGCTTGA,0.577,3.74,0.0725,1.2,-0.635,3.14,2.13,2.31,0.292,1.49,4.46,5.23,0.678,0.0667,0.493,0.328,-0.671,1.34,-0.634,1.07
TCTATTAGTTGGAGGGCAACCGACGAGTCCGTTT,0.6,1.06,0.645,0.855,0.753,0.93,-0.158,1.88,3.25,2.33,1.97,0.996,0.0745,-0.289,1.04,1.08,1.11,0.737,0.176,1.35
TTACCAAGGTGAAAGGTCGTTAATGCACGCCTTG,3.24,2.77,0.376,2.71,-0.461,5.24,8.59,7.35,6.74,7.85,2.25,4.95,-0.238,0.567,1.27,3.35,0.236,4.98,0.00553,2.78
